In PubChem BioAssay AID1159580 (chemical genetic matrix, 2015):
Screen size: about 5,500 compounds; about 2,000 (36%) were called active. Another 18% or so got no clear call; they are omitted. No stated cut-off is given here; in the data, active means normalized growth mostly below about 0.91 (no sharp cut-off); inconclusive means no clear call, values can overlap the other calls; inactive means mostly above about 0.92. This is one part of the list.

Assay: chemical genetic growth profiling, strain panel (AID 1159580);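 further: tested at 20 µM; growth read once vehicle control cultures reached saturation at 30 °C; 1 = growth at the plate median or of vehicle wells; lower values mean less growth of the strain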
Settings: S. cerevisiae deletion strains, growth OD
[1] = locus YDL101C, strain DUN1, active compounds read low
[2] = locus YHR030C, strain SLT2, active compounds read low

Measured: normalized growth

CCOC(=O)c1ccc(NC(=S)N2CCOCC2)cc1
inactive: locus YAL013W, strain DEP1, active compounds read low 1.01 | locus YBR229C, strain ROT2, active compounds read low 0.979 | locus YCL061C, strain MRC1, active compounds read low 0.939 | [1] 0.978 | locus YDR150W, strain NUM1, active compounds read low 0.945 | locus YEL061C, strain CIN8, active compounds read low 0.985 | locus YGR078C, strain PAC10, active compounds read low 0.99 | [2] 0.956 | locus YHR087W, strain rtc3, active compounds read low 0.974 | locus YJR043C, strain POL32, active compounds read low 0.962 | locus YJR075W, strain HOC1, active compounds read low 0.947 | locus YKL190W, strain CNB1, active compounds read low 1.01 | locus YLR039C, strain RIC1, active compounds read low 1 | locus YLR058C, strain SHM2 (second series), active compounds read low 1.02 | locus YLR085C, strain ARP6, active compounds read low 0.991 | locus YLR262C, strain YPT6, active compounds read low 1 | locus YML094W, strain GIM5, active compounds read low 0.978 | locus YMR219W, strain ESC1, active compounds read low 0.999 | locus YMR263W, strain SAP30, active compounds read low 0.933 | locus YMR307W, strain GAS1, active compounds read low 0.965 | locus YNL153C, strain GIM3, active compounds read low 0.982 | locus YNL298W, strain CLA4 (second series), active compounds read low 0.951 | locus YNL322C, strain KRE1, active compounds read low 1.01 | locus YNR030W, strain Alg12, active compounds read low 1.01 | locus YOL006C, strain TOP1, active compounds read low 0.805 | locus YPL055C, strain LGE1, active compounds read low 0.888 | locus YPL241C, strain CIN2, active compounds read low 0.988 | locus YPR135W, strain CTF4, active compounds read low 0.972

CCOC(=O)c1ccc(N=Cc2cc(Cl)cc(Cl)c2O)cc1
inactive: locus YAR019C, strain CDC15, active compounds read low 0.934 | locus YBL105C, strain PKC1, active compounds read low 0.949 | locus YBR135W, strain CKS1, active compounds read low 0.95 | locus YBR136W, strain MEC1, active compounds read low 0.954 | locus YBR160W, strain CDC28, active compounds read low 0.946 | locus YDL017W, strain CDC7, active compounds read low 0.94 | locus YDL028C, strain MPS1, active compounds read low 0.946 | [1] 0.946 | locus YDL108W, strain KIN28, active compounds read low 0.948 | locus YDL132W, strain cdc53, active compounds read low 0.975 | locus YDR052C, strain DBF4, active compounds read low 0.95 | locus YDR226W, strain ADK1, active compounds read low 0.969 | locus YFL009W, strain cdc4, active compounds read low 0.964 | locus YFL029C, strain CAK1, active compounds read low 0.923 | locus YFR003C, strain YPI1, active compounds read low 0.939 | locus YFR028C, strain CDC14, active compounds read low 0.957 | locus YIL147C, strain SLN1, active compounds read low 0.937 | locus YJL128C, strain PBS2, active compounds read low 0.908 | locus YJR016C, strain ILV3, active compounds read low 0.963 | locus YKL193C, strain SDS22, active compounds read low 0.957 | locus YMR001C, strain CDC5, active compounds read low 0.943 | locus YMR277W, strain FCP1, active compounds read low 0.96 | locus YNL006W, strain LST8, active compounds read low 0.952 | locus YNL161W, strain CBK1, active compounds read low 0.965 | locus YNL207W, strain RIO2, active compounds read low 0.951 | locus YNL222W, strain SSU72, active compounds read low 0.956 | locus YOL078W, strain AVO1, active compounds read low 0.922 | locus YOR329C, strain SCD5, active compounds read low 0.942 | locus YPL209C, strain IPL1, active compounds read low 0.952 | locus YPR025C, strain CCL1, active compounds read low 0.948 | locus YPR106W, strain ISR1, active compounds read low 0.958 | locus YPR111W, strain DBF20, active compounds read low 0.955 | strain NNK1, active compounds read low 0.952 | strain TSCII, active compounds read low 0.913
active: locus YDL214C, strain PRR2, active compounds read low 0.3 | locus YDR477W, strain SNF1, active compounds read low 0.289 | locus YER123W, strain YCK3, active compounds read low 0.157 | locus YER133W, strain GLC7, active compounds read low 0.344 | locus YFR019W, strain FAB1, active compounds read low 0.153 | locus YGR040W, strain KSS1, active compounds read low 0.349 | locus YGR052W, strain FMP48, active compounds read low 0.257 | locus YGR092W, strain DBF2, active compounds read low 0.135 | [2] 0.135 | locus YHR079C, strain IRE1, active compounds read low 0.131 | locus YHR082C, strain KSP1, active compounds read low 0.2 | locus YHR205W, strain SCH9, active compounds read low 0.221 | locus YJL095W, strain BCK1, active compounds read low 0.136 | locus YJL157C, strain FAR1, active compounds read low 0.181 | locus YJR066W, strain TOR1 (second series), active compounds read low 0.289 | locus YJR066W, strain TOR1, active compounds read low 0.169 | locus YKL048C, strain ELM1, active compounds read low 0.405 | locus YKL067W, strain YNK1, active compounds read low 0.274 | locus YKL101W, strain HSL1, active compounds read low 0.323 | locus YKL203C, strain TOR2, active compounds read low 0.296 | locus YLR113W, strain HOG1, active compounds read low 0.166 | locus YLR133W, strain CKI1, active compounds read low 0.208 | locus YLR403W, strain SFP1, active compounds read low 0.166 | locus YML070W, strain DAK1, active compounds read low 0.198 | locus YMR205C, strain PFK2 (second series), active compounds read low 0.308 | locus YNL020C, strain ARK1, active compounds read low 0.175 | locus YNL183C, strain NPR1, active compounds read low 0.229 | locus YNL307C, strain MCK1 (second series), active compounds read low 0.175 | locus YOL136C, strain PFK27, active compounds read low 0.153 | locus YOR061W, strain CKA2, active compounds read low 0.193 | locus YOR119C, strain RIO1, active compounds read low 0.368 | locus YOR231W, strain MKK1, active compounds read low 0.131 | locus YPL031C, strain PHO85, active compounds read low 0.245 | locus YPL153C, strain RAD53, active compounds read low 0.213 | locus YPL204W, strain HRR25, active compounds read low 0.196 | locus YPL256C, strain CLN2, active compounds read low 0.152
